Experimental findings from PubChem BioAssay (NCI) are described below.

About 83,000 compounds went through this panel and 20% of them were active in at least one assay; those are over-represented in the sample as a whole.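 Negative percent growth values reflect cell death: -40 means 40% of the cells present at the start died, and -100 means all died.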 Unmarked numbers belong to inactive results. Active and inactive are the calls of the source. How the source made its calls: active means growth percent below 10; inactive means the rest.

What all share (experiment): NCI-60 one-dose screen, 48 h (100 = growth as untreated, 0 = no growth, -100 = all killed)
One experiment concerns SK-MEL-2 melanoma. The settings on record: 10 µM unless noted.
A further experiment deals with SN12C renal. The settings on record: 10 µM unless noted.
Another experiment deals with UO-31 renal. The settings on record: 10 µM unless noted.
In the next experiment the test system is TK-10 renal. The settings on record: 10 µM unless noted.
The subject of another experiment is ACHN renal. The settings on record: 10 µM unless noted.
The subject of the next experiment is CAKI-1 renal. The settings on record: 10 µM unless noted.
The next experiment concerns A498 renal. The settings on record: 10 µM unless noted.
In another experiment the test system is CCRF-CEM leukemia. The settings on record: 10 µM unless noted.
In a further experiment the test system is MOLT-4 leukemia. The settings on record: 10 µM unless noted.
The next experiment deals with SR leukemia. The settings on record: 10 µM unless noted.
Another experiment deals with RPMI-8226 leukemia. The settings on record: 10 µM.
The next experiment relates to OVCAR-8 ovarian. The settings on record: 10 µM unless noted.
Another experiment has as its system OVCAR-5 ovarian. The settings on record: 10 µM unless noted.
The subject of a further experiment is OVCAR-4 ovarian. The settings on record: 10 µM unless noted.
For a further experiment, the system named is SK-OV-3 ovarian. The settings on record: 10 µM.
In the next experiment the test system is IGROV1 ovarian. The settings on record: 10 µM unless noted.
The subject of the next experiment is OVCAR-3 ovarian. The settings on record: 10 µM unless noted.
A further experiment has as its system HS 578T breast. The settings on record: 10 µM unless noted.
The subject of the next experiment is NCI/ADR-RES ovarian. The settings on record: 10 µM unless noted.

As to `COc1cc(/C=C2\C(=O)Nc3ccccc32)cc(OC)c1O`, the growth with SK-MEL-2 melanoma was 50.4%; in the experiment with SN12C renal, 77%; in the experiment with UO-31 renal, 60%; with TK-10 renal, 88.5%; with ACHN renal it was 77%; with CAKI-1 renal it was 37.7%. For the same molecule, the growth with A498 renal was 52.5%; in the experiment with CCRF-CEM leukemia, 26.7%; with MOLT-4 leukemia, 0.624% (active); in the experiment with SR leukemia it was -10.3% (active); with RPMI-8226 leukemia it was 46.6%; in the experiment with OVCAR-8 ovarian it was 78.5%. Besides, the growth in the experiment with OVCAR-5 ovarian is 112%; in the experiment with OVCAR-4 ovarian, 89.1%; in the experiment with SK-OV-3 ovarian it was 93.5%; in the experiment with IGROV1 ovarian it was 70.2%; in the experiment on OVCAR-3 ovarian, 46.9%; with HS 578T breast, 18.4%. In the experiment on NCI/ADR-RES ovarian, the growth is 19.1%.

Regarding `O=C1/C(=C/c2ccc(Cl)cc2)CN(Cc2cn(CCCNc3ccnc4cc(Cl)ccc34)nn2)C/C1=C\c1ccc(Cl)cc1`, the growth in the experiment on SK-MEL-2 melanoma was -35.2% (active); in the experiment on SN12C renal, -80.2% (active); with UO-31 renal it was -98% (active); in the experiment with TK-10 renal, -56.6% (active); with ACHN renal it was -99.3% (active); with CAKI-1 renal, -20.4% (active). The growth with A498 renal is -61.3% (active); in the experiment with CCRF-CEM leukemia it was -31.2% (active); in the experiment with MOLT-4 leukemia, -16.7% (active); in the experiment with SR leukemia, -31.9% (active); with RPMI-8226 leukemia, -49.3% (active); with OVCAR-8 ovarian, -42.3% (active). Further, the growth in the experiment on OVCAR-5 ovarian was -74.1% (active); in the experiment on OVCAR-4 ovarian it was -9.71% (active); with SK-OV-3 ovarian it was -48.5% (active); in the experiment with IGROV1 ovarian, -0.666% (active); with OVCAR-3 ovarian it was -90.4% (active); in the experiment on HS 578T breast, 9.27% (active). In the experiment on NCI/ADR-RES ovarian, the growth was 2.36% (active).

Turning to `COc1ccc(Nc2nc(NCCNc3ccnc4cc(Cl)ccc34)nc(N3CCOCC3)n2)cc1`, the growth with SK-MEL-2 melanoma was 78.8%; with SN12C renal it was 61.4%; with UO-31 renal, 45.3%; in the experiment with TK-10 renal, 103%; with ACHN renal, 63.2%; in the experiment with CAKI-1 renal, 80.2%. Moreover, the growth in the experiment with A498 renal was -17.7% (active); in the experiment with CCRF-CEM leukemia it was 56.4%; in the experiment with MOLT-4 leukemia, 35.6%; in the experiment with SR leukemia, 7.72% (active); in the experiment on RPMI-8226 leukemia, 45.9%; in the experiment on OVCAR-8 ovarian, 71.4%. Further, the growth with OVCAR-5 ovarian was 130%; in the experiment on OVCAR-4 ovarian, 81.3%; with SK-OV-3 ovarian it was 100%; with IGROV1 ovarian, 72.8%; with OVCAR-3 ovarian it was 73.4%; in the experiment with HS 578T breast, 66.3%. The growth in the experiment with NCI/ADR-RES ovarian was 76.2%.

Turning to `COc1ccc2c(c1)c(=O)oc1c(C)c(OCC(C)=O)ccc12`, the growth is 115% in the experiment with SK-MEL-2 melanoma; 94% in the experiment on SN12C renal; 98.3% in the experiment with UO-31 renal; 82.7% with TK-10 renal; 97.2% in the experiment with ACHN renal; 92.1% in the experiment on CAKI-1 renal. Besides, the growth in the experiment on A498 renal was 90%; in the experiment with CCRF-CEM leukemia it was 99.7%; in the experiment with MOLT-4 leukemia, 92.9%; with SR leukemia, 116%; in the experiment with RPMI-8226 leukemia, 92.6%; with OVCAR-8 ovarian, 96.3%. Further, the growth was 86.9% in the experiment with OVCAR-5 ovarian; 93.6% in the experiment with OVCAR-4 ovarian; 110% in the experiment with SK-OV-3 ovarian; 111% in the experiment on IGROV1 ovarian; 109% in the experiment on OVCAR-3 ovarian; 33.6% in the experiment on HS 578T breast. Moreover, the growth in the experiment with NCI/ADR-RES ovarian is 97.6%.

In the case of `Cc1nc2cc(Nc3nc(NCCN)nc(Nc4ccc(F)cc4)n3)ccc2n1Cc1ccccc1`, the growth with SK-MEL-2 melanoma is 90.5%; in the experiment on SN12C renal, 85.1%; in the experiment on UO-31 renal it was 89.3%; with TK-10 renal it was 101%; with ACHN renal, 96.8%; in the experiment with CAKI-1 renal, 94.2%. The growth in the experiment on A498 renal was 67.4%; in the experiment on CCRF-CEM leukemia, -13.7% (active); with MOLT-4 leukemia it was -14.4% (active); with SR leukemia, -26.5% (active); in the experiment on RPMI-8226 leukemia, -45% (active); in the experiment with OVCAR-8 ovarian, 89.1%. For the same molecule, the growth in the experiment with OVCAR-5 ovarian was 106%; in the experiment on OVCAR-4 ovarian it was 77%; in the experiment with SK-OV-3 ovarian it was 95.5%; in the experiment with IGROV1 ovarian, 81.4%; in the experiment on OVCAR-3 ovarian it was 86.7%; with HS 578T breast it was 102%. In addition, the growth in the experiment on NCI/ADR-RES ovarian was 103%.

With `CCOC(=O)c1cc2c(n(C)c1=O)-c1cnn(-c3ccc(OC)cc3)c1CC2`, the growth is 105% in the experiment with SK-MEL-2 melanoma; 99.8% in the experiment on SN12C renal; 77.5% in the experiment with UO-31 renal; 130% with TK-10 renal; 81.4% with ACHN renal; 89.8% in the experiment on CAKI-1 renal. The growth in the experiment on A498 renal was 87%; in the experiment with CCRF-CEM leukemia, 89.5%; in the experiment with MOLT-4 leukemia, 94.2%; in the experiment with SR leukemia, 87.2%; in the experiment with RPMI-8226 leukemia, 89.1%; with OVCAR-8 ovarian it was 93.8%. The growth was 95.2% in the experiment on OVCAR-5 ovarian; 106% in the experiment on OVCAR-4 ovarian; 108% in the experiment with SK-OV-3 ovarian; 115% with IGROV1 ovarian; 107% in the experiment with OVCAR-3 ovarian; 119% in the experiment with HS 578T breast. Also, in the experiment with NCI/ADR-RES ovarian, the growth is 114%.

For `Cc1nc2cc(Nc3nc(N4CCCCC4)nc(N4CCOCC4)n3)ccc2n1Cc1ccccc1`, the growth was 19% with SK-MEL-2 melanoma; 52.2% in the experiment with SN12C renal; 1.61% (active) in the experiment on UO-31 renal; -32.9% (active) in the experiment with TK-10 renal; -41.4% (active) in the experiment on ACHN renal; 63.3% with CAKI-1 renal. For the same molecule, the growth with A498 renal is 38.8%; in the experiment with CCRF-CEM leukemia, 62.2%; with MOLT-4 leukemia it was 36.4%; with SR leukemia, 25.2%; in the experiment on RPMI-8226 leukemia it was 17.7%; in the experiment on OVCAR-8 ovarian, 27.6%. Moreover, the growth with OVCAR-5 ovarian was 55.8%; in the experiment on OVCAR-4 ovarian, -63.9% (active); in the experiment on SK-OV-3 ovarian, 39.8%; with IGROV1 ovarian it was 47%; in the experiment with OVCAR-3 ovarian it was -3.53% (active); in the experiment on HS 578T breast it was 34.6%. Also, in the experiment on NCI/ADR-RES ovarian, the growth was 27%.

As to `COc1ccc(-n2ncc3c4nc(OC)c(S(=O)(=O)c5ccccc5)cc4ccc32)cc1`, the growth in the experiment with SK-MEL-2 melanoma was 65.9%; in the experiment on SN12C renal, 93%; in the experiment on UO-31 renal it was 76.4%; with TK-10 renal, 88.2%; in the experiment on ACHN renal, 44.2%; in the experiment on CAKI-1 renal, 88.7%. Further, the growth in the experiment on A498 renal is 43.3%; in the experiment on CCRF-CEM leukemia, 103%; in the experiment on MOLT-4 leukemia, 98.4%; with SR leukemia, 85.9%; in the experiment on RPMI-8226 leukemia it was 95%; in the experiment with OVCAR-8 ovarian, 52.7%. Also, the growth is 91.3% in the experiment on OVCAR-5 ovarian; 45.5% in the experiment on OVCAR-4 ovarian; 55.8% in the experiment with SK-OV-3 ovarian; 92% with IGROV1 ovarian; 77.2% in the experiment with OVCAR-3 ovarian; 43.5% in the experiment with HS 578T breast. In addition, the growth in the experiment with NCI/ADR-RES ovarian was 73.4%.
